Screening results (PubChem)
MITF act: activators of MITF-driven TRPM1 promoter reporter, primary screen, cell-based, SK-MEL-5, luciferase, single point; 300,000 tested, 0.75% active; activation, % at 12.5 µM; SK-MEL-5 TRPM1-promoter luciferase, 24 h; % of positive control, neutral wells = 0;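 active means mean activation of at least 80% with every replicate also reaching 80%; inconclusive means mean reaches 80% but some replicate falls short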;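 further: 0% = neutral control wells and 100% = parthenolide positive control wells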
esBAF inh: Bmi1 luciferase reporter increase in mESCs, primary screen, esBAF inhibitor project, mouse ES cells, Bmi1 luciferase knock-in, single point | reporter increase, % at 12.5 µM | 350,000 tested, 2% active | 24 h; 100% = twice the neutral-well signal; in the data active means activation above about 40%; inconclusive means no clear call, values can overlap the other calls;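 further: 0% = median of the plate's neutral control wells and 100% = double that signal; a rise in the Bmi1 reporter signal indicates esBAF inhibition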
Wnt bcat act: Wnt/beta-catenin pathway activators, primary screen, cell-based, plate reader, single point; Wnt/beta-catenin reporter cell assay, activator; activation, % at 9.35 µM; 300,000 tested, 1.2% active; AID 743398, 2014; in the data active means activation above about 30%, passing the limit was not always enough; inconclusive means no clear call, values can overlap the other calls;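 further: 0% = neutral control wells and 100% = positive control wells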
HSF1 activator: HSF-1 activators, primary screen, NIH3T3-HGL cells, MG132 stress, luminescence, single point. NIH3T3-HGL HSF-1 luciferase reporter, 8 h; 100% = twice DMSO control signal. activation, % at 9 µM. 300,000 tested, 1.7% active;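 active means mean replicate activation of at least 50% with a set share of replicates each reaching 50%; inconclusive means only one of those two conditions met; inactive means mean below 50% and too few replicates reaching it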;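 further: 0% = median of the neutral control wells and 100% = twice that signal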
HSF1 inhib: HSF1 inhibitors in luciferase reporter cells, primary screen, cell-based, NIH3T3, luminescence. NIH3T3-HGL HSE-luciferase, MG132-induced, luminescence 8 h; hits give low values. activity change, negative = inhibition, % at 7.5 µM (by protocol). 300,000 tested, 0.77% active. AID 2098, 2009;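 active means more than half of replicate wells show activity change below -50%, luminescence cut by over half; inconclusive means some wells, but at most half, below -50%; inactive means no replicate well below -50%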;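 further: luciferase reports HSF-1 transcriptional activity via heat shock element; 0% = median of DMSO wells and -100% = zero luminescence signal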
* = called active by the depositor; ? = inconclusive; / = no result given. A selection: hits, their analogues and other compounds. The true share with any hit is near 3.8%.

SMILES	MITF act	esBAF inh	Wnt bcat act	HSF1 activator	HSF1 inhib
C[C@@H]1CN([C@H](C)CO)C(=O)c2cc(NC(=O)C3CCCCC3)ccc2O[C@@H]1CN(C)Cc1ccc(C(=O)O)cc1	/	-5	/	/	/
COCOCCn1cc(CN2CCS(=O)(=O)N(Cc3ccc(-c4ccc(Cl)nc4)cc3)C(CC(C)C)C2=O)nn1 (stereo not given)	/	45*	0	/	/
COc1ccc(CN(C)C[C@H]2Oc3ccc(NC(=O)C4CC4)cc3CC(=O)N([C@@H](C)CO)C[C@H]2C)cc1	/	7	/	/	/
CCN(CC)c1ccc(NC(=O)c2cccnc2)cc1	57	32	37*	?	17
COc1cc(C)ccc1OCc1cc(C(=O)NC2CCOCC2)no1	/	47*	-2	/	/
Cc1noc(C)c1S(=O)(=O)Nc1ccc2c(c1)CC(=O)N([C@@H](C)CO)C[C@H](C)[C@@H](CN(C)C(=O)Nc1ccc(F)cc1)O2	/	-3	/	/	/
CCCC(=O)N1CCN(c2nc3ccc(Cl)cc3s2)CC1	77	52*	2	-46	-33
CC=Cc1ccc2n(c1=O)C[C@@H]1[C@@H](CO)[C@H](C(=O)NCCc3ccncc3)N(CCC(F)(F)F)[C@H]21 (mixture of isomers)	/	0	/	/	/
Cc1ccc(Oc2ccc(OCC(=O)NC3CCS(=O)(=O)C3)cc2)cc1 (stereo not given)	-14	3	-2	53*	37
O=C(Cc1ccccc1)Nc1ccc(Cl)cn1	7	6	12	-2	4
Cc1noc(C)c1NC(=O)N(C)C[C@H]1OCCCC[C@@H](C)Oc2ccc(NC(=O)Cc3ccccc3)cc2C(=O)N([C@@H](C)CO)C[C@H]1C	/	-2	/	/	/
COc1ccc(C(=O)OCC(=O)c2c[nH]c3ccccc23)cc1OC	14	52*	11	/	/
O=C(O)c1ccc(/C=C/c2ccc3cccc(O)c3n2)cc1	?	104*	17	23	22
C[C@H]1CN([C@@H](C)CO)S(=O)(=O)c2ccc(-c3ccc(F)cc3)cc2O[C@H]1CN(C)C	/	-1	/	/	/
COC(=O)c1ccc(N=NN2CCCCCC2)cc1	106*	/	0	75*	32
Cc1ccccc1S(=O)(=O)NCC[C@@H]1CC[C@@H](NS(=O)(=O)c2ccccc2C)[C@H](CO)O1	/	-2	/	/	/
CC(=O)Nc1ccc(NC(=O)c2nc(S(=O)(=O)Cc3ccccc3)ncc2Cl)cc1	-88	-45	-9	-94	-94*
COc1ccc(/C=C/C(=O)c2cc(Cl)ccc2O)c(OC)c1	31	/	23	64*	47
Cc1ccc2oc(C(Cl)(Cl)Cl)cc(=O)c2c1	-68	/	-1	52*	45
O=C(Nc1ccc2c(c1)OCO2)Nc1ccccn1	62	/	55*	49	18
O=C(Nc1ccccn1)Nc1cccs1	56	55*	/	11	21
CO[C@@H]1CC[C@@H]2CCN(C)C(=O)[C@@H](C)CN(C)C(=O)c3cccc(C#N)c3OC[C@@H]1O2	/	-9	/	/	/
O=C(Oc1c(CN2CCOCC2)cc(Cl)c2cccnc12)c1ccccc1Br	-68	-1	-20	-54	-49
O=C(NCC(=O)N1CCN(c2ccccc2O)CC1)c1ccc(Br)o1	7	11	3	-62	-52*
O=C(N/N=C\c1cccc(Cl)c1)c1n[nH]c2c1CCCC2	100*	/	?	11	2
SMILES	MITF act	esBAF inh	Wnt bcat act	HSF1 activator	HSF1 inhib
O=C(c1cc(-c2cccc(Cl)c2)nc2ccccc12)N1CCN(c2ccccn2)CC1	-3	9	0	19	0
C[C@@H]1CN([C@H](C)CO)C(=O)c2cc(NC(=O)Nc3ccc(F)cc3)ccc2O[C@@H]1CN(C)S(=O)(=O)c1ccccc1	/	0	/	/	/
COc1cc(/C=C/C(=O)OCC(=O)NCCc2ccccc2)cc(OC)c1OC	2	/	41*	11	0
CC(C)=CCc1c(O)cc2c(=O)c3ccc(O)cc3oc2c1O	/	59*	-2	-37	-37
Cc1ccccc1-c1noc(-c2ccccc2F)n1	107*	67*	-1	54*	26
CC(=O)Nc1ccc(NC(=O)/C(Cl)=C/c2ccccc2)cc1	111*	53*	-1	?	25
O=C(c1ccccc1)N1C[C@@H]2[C@H](c3ccccc31)[C@@H](CO)N2C(=O)c1cccc(F)c1	/	-3	/	/	/
O=C(Nc1nnc(-c2ccc(Cl)cc2)o1)C1CCCCC1	15	-7	-1	1	1
CCCn1c(C)cc(C(=O)COC(=O)c2ccc[nH]c2=O)c1C	-11	-11	/	-74	-70*
CC(=O)NCCN=C(C)c1sc2ccccc2c1O	22	41*	/	6	10
Cc1ccc2[nH]c3c(c2c1)CCN(C)C3	/	5	1	-77	-71*
Oc1[nH]c2ccc(Br)cc2c1N=Nc1ccc(C(F)(F)F)cn1	-25	-2	-2	-24	-4
O=C(/C=C/c1ccccc1)NCCC1=CCCCC1	40	71*	28	30	26
CSc1nc2ccc(NC(=O)c3ccco3)cc2s1	88*	/	/	?	21
C[C@@H]1CN([C@H](C)CO)C(=O)c2c(c3ccccc3n2C)-c2ccccc2CO[C@H]1CN(C)C(=O)c1ccccc1	/	-1	/	/	/
O=C(NC1CCCCC1)C(c1cccs1)N(C(=O)c1ccco1)c1ccc2c(c1)OCCO2 (stereo not given)	-1	78*	0	-9	-9
CC(C)NC(=O)N(C)C[C@H]1Oc2ccc(NC(=O)CCN3CCOCC3)cc2CC(=O)N([C@@H](C)CO)C[C@H]1C	/	2	/	/	/
CCOc1ccccc1N1CC(C(=O)NCCC2=CCCCC2)CC1=O (stereo not given)	59	46*	0	/	/
Cc1c(Cl)cccc1N1C(=O)CC(N(O)c2ccccc2)C1=O (stereo not given)	/	60*	/	9	2
CC(=O)c1ccc(OCc2cc(C(=O)N3CCN4CCCC4C3)no2)cc1 (stereo not given)	-4	3	1	14	-5
O=C(O)c1ccc(N/N=C/c2cn(Cc3ccc(F)cc3)c3ccccc23)cc1	22	/	9	-74	-69*
COc1ccc(-c2ccc3c(c2)[C@@H]2[C@@H](CCN2C(=O)c2cccc(F)c2)[C@H](CO)N3C)cc1	/	1	/	/	/
Cc1ccc(O)c(CNc2cnc3ccccc3c2)c1	19	34	-3	30	20
Cc1nn(-c2nc3ccccc3s2)c(C)c1Oc1ccccc1O	77	45*	/	?	48
